Measurements as given in PubChem BioAssay (NCATS).
Results filed as inconclusive are left out. Activity calls are given as the source filed them. Calls follow the shape of the dose curve; as a rule, active = well fitted cell-killing curve with a large enough effect; inconclusive = small, poorly fitted or top-dose-only effect; inactive = flat fitted curve, though single readings scatter.

assay: qHTS of pediatric cancer cell lines to identify multiple opportunities for drug repurposing: Primary screen for BT-12 cells (AID 1347101); details: BT-12 viability, CellTiter-Glo luminescence, 48 h; series mostly up to 57.3 µM; also: nearly all actives have a fitted effect of over 25% in size;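 as to activity change, negative = cytotoxic: plate controls were DMSO for no effect and bortezomib positive control for full effect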
Outline: (§1)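 Cells (500-1,000/well) rested 5 h, then received compounds for 48 h; metabolically active cells were measured by CellTiter-Glo luminescence. Final concentrations spanned up to 46 µM (MIPE, 11-point) or 0.59 nM-46 µM (NPC, 8-point) in primary screens, 11-point in follow-ups.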
Potency is read from the fitted curve at half-maximal effect.

Row | SMILES | Potency | activity change, negative = cytotoxic
1 | CCN1CCN(Cc2ccc(-c3cc4c(N[C@H](C)c5ccccc5)ncnc4[nH]3)cc2)CC1 | 0.769 µM (active) | –
2 | CCc1c2c(nc3ccc(O)cc13)-c1cc3c(c(=O)n1C2)COC(=O)[C@]3(O)CC | 0.193 µM (active) | –
3 | CNC(=O)c1ccc(N2C(=S)N(c3cnc(C#N)c(C(F)(F)F)c3)C(=O)C23CCC3)cc1F | 19.3 µM (active) | –
4 | Cc1ccc(C(=O)Nc2cccc(C(F)(F)F)c2)cc1-c1ccc2nc(NCCN3CCOCC3)ncc2c1 | 7.69 µM (active) | –
5 | CCc1cc2c(cc1N1CCC(N3CCOCC3)CC1)C(C)(C)c1[nH]c3cc(C#N)ccc3c1C2=O | inactive | –
6 | CN1CCN(c2ccc3nc(-c4c(N)c5c(F)cccc5[nH]c4=O)[nH]c3c2)CC1 | 17.2 µM (active) | –
7 | Clc1cccc(-c2nnnn2Cc2cccnc2)c1Cl | inactive | –
8 | COc1cc(C)c(Sc2cnc(NC(=O)c3ccc(CNC(C)C(C)C)cc3)s2)cc1C(=O)N1CCN(C(C)=O)CC1 (centres undefined) | 24.3 µM (active) | –
9 | CN1CCN(Cc2ccc(NC(=O)Nc3ccc(Oc4cc(NC(=O)C5CC5)ncn4)cc3)cc2C(F)(F)F)CC1 | 0.485 µM (active) | –
10 | CC(C)c1ccccc1Cc1cc(C(=O)Nc2ccc(S(=O)(=O)c3ccccc3C(C)(C)C)cc2)c(O)c(O)c1O | 21.7 µM (active) | –
11 | O=C(c1cncc(Br)c1)N1CCC(N2CCCC2)CC1 | inactive | –
12 | Nc1nc(NCCNc2ncc(-n3ccnc3)c(-c3ccc(Cl)cc3Cl)n2)ccc1[N+](=O)[O-] | 24.3 µM (active) | –
13 | COc1ccc(CC2c3cc(OC)c(OC)cc3CC[N+]2(C)CCC(=O)OCCCCCOC(=O)CC[N+]2(C)CCc3cc(OC)c(OC)cc3C2Cc2ccc(OC)c(OC)c2)cc1OC (centres undefined) | – | 7.29% [at 11.5 µM] (inactive)
14 | Cc1ccc2nc(NC(=O)CSc3nc4c(c(=O)n3-c3ccccc3)SCC4)sc2c1 | 5.44 µM (active) | –
15 | O=C(O)c1ccc2c(c1)nc(Nc1cccc(Cl)c1)c1ccncc12 | 19.3 µM (active) | –
16 | CC(C)(O)CCc1ccc(OCc2cc(-c3cccc(OC(F)F)c3)c3ncccc3c2)cc1 | inactive | –
17 | Cc1cn(-c2cc(NC(=O)c3ccc(C)c(Nc4nccc(-c5cccnc5)n4)c3)cc(C(F)(F)F)c2)cn1 | inactive | –
18 | C1=CCOCc2cc(ccc2OCCN2CCCC2)Nc2nccc(n2)-c2cccc(c2)OCC1 | 7.69 µM (active) | –
19 | CCOc1cc2ncc(C#N)c(Nc3ccc(F)c(Cl)c3)c2cc1NC(=O)C=CCN(C)C | 7.69 µM (active) | –
20 | CC(C)(C)c1cc(C(C)(C)C)c(NC(=O)c2c[nH]c3ccccc3c2=O)cc1O | inactive | –
21 | CCS(=O)(=O)c1cccc(-c2cc(C(=O)NC3CCN(C)CC3)c(C)c3[nH]c4ncc(C)cc4c23)c1 | 6.11 µM (active) | –
22 | C#Cc1cccc(Nc2ncnc3cc(OC)c(OCCCCCCC(=O)NO)cc23)c1 | 2.17 µM (active) | –
23 | CC(C)c1ccc(Cn2ccc3c4c(N)nc(NC5CC5)nc4ccc32)cc1 | 4.32 µM (active) | –
24 | CC[C@@]1(O)C(=O)OCc2c1cc1n(c2=O)Cc2cc3cc(O)ccc3nc2-1 | 0.385 µM (active) | –
25 | C=CC(=O)Nc1cc2c(Nc3ccc(F)c(Cl)c3)ncnc2cc1C#CC(C)(C)N1CCN(C)CC1 | 21.7 µM (active) | –
26 | Cc1cc(N2CCOCC2)cc2[nH]c(-c3c(NC[C@@H](O)c4cccc(Cl)c4)cc[nH]c3=O)nc12 | 24.3 µM (active) | –
27 | COc1ccc(C(=O)CC2(O)C(=O)Nc3c(Cl)ccc(Cl)c32)cc1 (centres undefined) | 3.43 µM (active) | –
28 | O=C(C=Cc1cccc(S(=O)(=O)Nc2ccccc2)c1)NO | 11.1 µM (active) | –
29 | CNC(=O)c1cc(Oc2ccc(NC(=O)Nc3cc(C(C)(C)C)nn3-c3ccc4ncccc4c3)c(F)c2)ccn1 | 24.3 µM (active) | –

assay: qHTS of pediatric cancer cell lines to identify multiple opportunities for drug repurposing: Primary screen for Rh18 cells (AID 1347102); details: Rh18 rhabdomyosarcoma viability, CellTiter-Glo luminescence, 48 h; series mostly up to 46 µM; also: nearly all actives have a fitted effect of over 65% in size; as to activity change, negative = cytotoxic: % is scaled to controls: 0 for no effect and ±100 for the full control effect
Outline: as §1

Row | SMILES | Potency | activity change, negative = cytotoxic
30 | CCN1CCN(Cc2ccc(-c3cc4c(N[C@H](C)c5ccccc5)ncnc4[nH]3)cc2)CC1 | 5.9 µM (active) | –
31 | CCc1c2c(nc3ccc(O)cc13)-c1cc3c(c(=O)n1C2)COC(=O)[C@]3(O)CC | 0.105 µM (active) | –
32 | CNC(=O)c1ccc(N2C(=S)N(c3cnc(C#N)c(C(F)(F)F)c3)C(=O)C23CCC3)cc1F | 14.8 µM (active) | –
33 | Cc1ccc(C(=O)Nc2cccc(C(F)(F)F)c2)cc1-c1ccc2nc(NCCN3CCOCC3)ncc2c1 | 7.43 µM (active) | –
34 | CCc1cc2c(cc1N1CCC(N3CCOCC3)CC1)C(C)(C)c1[nH]c3cc(C#N)ccc3c1C2=O | inactive | –
35 | CN1CCN(c2ccc3nc(-c4c(N)c5c(F)cccc5[nH]c4=O)[nH]c3c2)CC1 | 20.9 µM (active) | –
36 | Clc1cccc(-c2nnnn2Cc2cccnc2)c1Cl | inactive | –
37 | CC(C)c1ccccc1Cc1cc(C(=O)Nc2ccc(S(=O)(=O)c3ccccc3C(C)(C)C)cc2)c(O)c(O)c1O | 18.7 µM (active) | –
38 | O=C(c1cncc(Br)c1)N1CCC(N2CCCC2)CC1 | inactive | –
39 | CNC(=O)c1ccccc1Nc1nc(Nc2ccc(N3CCOCC3)cc2OC)ncc1Cl | 5.9 µM (active) | –
40 | Nc1nc(NCCNc2ncc(-n3ccnc3)c(-c3ccc(Cl)cc3Cl)n2)ccc1[N+](=O)[O-] | 14.8 µM (active) | –
41 | COc1ccc(CC2c3cc(OC)c(OC)cc3CC[N+]2(C)CCC(=O)OCCCCCOC(=O)CC[N+]2(C)CCc3cc(OC)c(OC)cc3C2Cc2ccc(OC)c(OC)c2)cc1OC (centres undefined) | – | -3.1% [at 9.22 µM] (inactive)
42 | O=C(O)c1ccc2c(c1)nc(Nc1cccc(Cl)c1)c1ccncc12 | 14.8 µM (active) | –
43 | CC(C)(O)CCc1ccc(OCc2cc(-c3cccc(OC(F)F)c3)c3ncccc3c2)cc1 | inactive | –
44 | Cc1cn(-c2cc(NC(=O)c3ccc(C)c(Nc4nccc(-c5cccnc5)n4)c3)cc(C(F)(F)F)c2)cn1 | inactive | –
45 | C1=CCOCc2cc(ccc2OCCN2CCCC2)Nc2nccc(n2)-c2cccc(c2)OCC1 | 7.43 µM (active) | –
46 | C=C1C(=CC=C2CCCC3(C)[C@@H]([C@H](C)C=CC=CC(O)(CC)CC)CC[C@@H]23)C[C@@H](O)C[C@@H]1O (some centres undefined) | inactive | –
47 | CCOc1cc2ncc(C#N)c(Nc3ccc(F)c(Cl)c3)c2cc1NC(=O)C=CCN(C)C | 10.5 µM (active) | –
48 | CC(C)(C)c1cc(C(C)(C)C)c(NC(=O)c2c[nH]c3ccccc3c2=O)cc1O | inactive | –
49 | CCS(=O)(=O)c1cccc(-c2cc(C(=O)NC3CCN(C)CC3)c(C)c3[nH]c4ncc(C)cc4c23)c1 | 1.18 µM (active) | –
50 | C#Cc1cccc(Nc2ncnc3cc(OC)c(OCCCCCCC(=O)NO)cc23)c1 | 0.469 µM (active) | –
51 | CC(C)c1ccc(Cn2ccc3c4c(N)nc(NC5CC5)nc4ccc32)cc1 | 18.7 µM (active) | –
52 | Cc1ccc(S(=O)(=O)Nc2cc(Cl)ccc2C(=O)Nc2nc(-c3ccccc3)cs2)cc1 | inactive | –
53 | COc1ccc(CC2SC(=O)NC2=O)cc1C(=O)NCc1ccc(C(F)(F)F)cc1 (centres undefined) | inactive | –
54 | CC[C@@]1(O)C(=O)OCc2c1cc1n(c2=O)Cc2cc3cc(O)ccc3nc2-1 | 0.418 µM (active) | –
55 | C=CC(=O)Nc1cc2c(Nc3ccc(F)c(Cl)c3)ncnc2cc1C#CC(C)(C)N1CCN(C)CC1 | 4.69 µM (active) | –
56 | Cc1cc(N2CCOCC2)cc2[nH]c(-c3c(NC[C@@H](O)c4cccc(Cl)c4)cc[nH]c3=O)nc12 | 18.7 µM (active) | –
57 | O=C(C=Cc1cccc(S(=O)(=O)Nc2ccccc2)c1)NO | 1.91 µM (active) | –
58 | CC[C@H](CO)Nc1nc(NCc2ccccc2)c2ncn(C(C)C)c2n1 | inactive | –
59 | CNC(=O)c1cc(Oc2ccc(NC(=O)Nc3cc(C(C)(C)C)nn3-c3ccc4ncccc4c3)c(F)c2)ccn1 | 20.9 µM (active) | –
